Rows were chosen to be rich in hits. Some 4.8% of all compounds tested hit in one or more screens of this group.
CSC inhib: cancer stem cell inhibition | cancer stem cell-like cells viability, luminescence | inhibition, % at 7.5 µM | hit rate 1.1% among 300,000 | AID 2717; in the data active means inhibition above about 75%; inconclusive means no clear call, values can overlap the other calls; tested in HMLE shEcad cells
Mdm2-MdmX inh: human Mdm2/MdmX binding inhibition; AID 485346; inhibition, % at 8 µM; SaOS-2 split-luciferase Mdm2/MdmX complementation, luminescence; hit rate 3% among 330,000; O15151+Q00987;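 active means inhibition of at least 50% at 8 µM in the primary screen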
Target sequence (O15151 whole entry, looked up): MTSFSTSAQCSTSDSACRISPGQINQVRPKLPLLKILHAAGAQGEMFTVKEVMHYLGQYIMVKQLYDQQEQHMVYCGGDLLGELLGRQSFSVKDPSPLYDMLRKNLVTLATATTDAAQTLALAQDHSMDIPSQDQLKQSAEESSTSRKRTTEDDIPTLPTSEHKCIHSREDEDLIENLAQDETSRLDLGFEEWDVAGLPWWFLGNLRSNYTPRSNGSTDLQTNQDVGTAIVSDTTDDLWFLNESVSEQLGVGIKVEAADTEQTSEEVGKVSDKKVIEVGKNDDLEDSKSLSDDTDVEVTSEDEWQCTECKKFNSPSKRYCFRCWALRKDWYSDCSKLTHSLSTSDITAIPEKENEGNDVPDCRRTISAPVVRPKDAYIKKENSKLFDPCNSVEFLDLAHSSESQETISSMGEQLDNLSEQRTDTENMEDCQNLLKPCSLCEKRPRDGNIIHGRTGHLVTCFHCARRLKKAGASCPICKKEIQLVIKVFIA
Target sequence (Q00987 whole entry, looked up): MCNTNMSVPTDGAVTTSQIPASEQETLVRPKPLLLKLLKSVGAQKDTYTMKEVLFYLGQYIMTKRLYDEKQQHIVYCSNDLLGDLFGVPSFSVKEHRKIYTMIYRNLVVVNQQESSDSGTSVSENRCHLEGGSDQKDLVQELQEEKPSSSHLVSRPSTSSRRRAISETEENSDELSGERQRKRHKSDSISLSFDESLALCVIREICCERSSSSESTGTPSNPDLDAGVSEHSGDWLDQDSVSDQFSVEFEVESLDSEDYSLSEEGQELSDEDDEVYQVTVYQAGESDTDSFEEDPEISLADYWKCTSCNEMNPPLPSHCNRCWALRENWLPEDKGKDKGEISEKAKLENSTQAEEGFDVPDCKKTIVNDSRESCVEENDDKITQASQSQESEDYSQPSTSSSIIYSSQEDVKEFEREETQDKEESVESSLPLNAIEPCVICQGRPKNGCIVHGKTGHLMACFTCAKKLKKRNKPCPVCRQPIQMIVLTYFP
Calb FLC: affects C. albicans growth with fluconazole. growth inhibition, % (no concentration beside the values). C. albicans CaCi-2 (fluconazole-resistant clinical isolate) + fluconazole, Alamar Blue growth, 48 h. hit rate 0.57% among 300,000;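 active means growth inhibition above about 58% in most replicates, limit read from the data, passing the limit was not always enough; inconclusive means exactly half the replicates above a set limit; inactive means most replicates below a set limit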;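 further: all wells also contain fluconazole at 8 µg/ml as a sub-toxic cotreatment; 0% = median of DMSO wells and 100% = median of geldanamycin control wells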
Beta cell apopt: blocks beta cell apoptosis; AID 435005; protection from apoptosis, % (concentration not given with the values); hit rate 0.8% among 300,000; INS-1E cytokine-induced death, ATP luminescence, 48 h; percent of positive-control rescue, neutral wells zero;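 active means Every replicate reaches about 75%, or at least half do and their mean reaches it too, limit read from the data; inconclusive means At least half of replicates reach the limit but their mean does not; inactive means Under half of replicates reach the limit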;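 further: 0% = cytokine-treated negative control wells and 100% = positive control rescue; higher means more ATP so stronger rescue from cytokine killing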
MPTP inh: permeability transition pore inhibition; isolated mouse mitochondria, Ca2+ swelling absorbance, 30 min; inhibition, % at 10 µM; AID 602449; hit rate 1.4% among 360,000;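 active means inhibition of 50% or more, scaled per plate between neutral and stimulator controls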;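 further: 0% = DMSO wells given calcium and 100% = 1 mM EGTA wells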
Mdm2 MdmX conf: confirmation of human Mdm2/MdmX interaction inhibitors | shares compounds with Mdm2-MdmX inh | Mdm2-MdmX binding, luminescent assay | inhibition, % at 8 µM | hit rate 55% among 10,000 | AID 489028; in the data active means inhibition above about 40%
FLuc counter: counter-screen for Mdm2/MdmX inhibitors: full-length luciferase | shares compounds with Mdm2-MdmX inh | SaOS-2 full-length luciferase counterscreen, luminescence | inhibition, % at 8 µM | hit rate 77% among 6,200 | AID 504607;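 active means mean inhibition at 8 µM reaching about 37%, which flags the compound as non-specific, limit read from the data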;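 further: p53-null SaOS-2 cells with luciferase driven by a doxycycline-inducible promoter; compound on cells about two nights before reading with doxycycline added after day one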
* marks the source's active call; other numbers are inactive results; ? = inconclusive; nt = not tested or not shown; + = active, no number; ! = not confirmed by another sample.

SMILES	CSC inhib	Mdm2-MdmX inh	Calb FLC	Beta cell apopt	MPTP inh	Mdm2 MdmX conf	FLuc counter
COc1ccc(N(Cc2cc(=O)[nH]c3ccccc23)C(=O)CCl)cc1	56.9	100.3*	17.4	-27.2	-0.6	79.3*	62.6*
COc1ccc2c(c1)-c1c(ssc1=S)C(C)(C)N2C(=O)CSC1=NCCS1	13.6	64.0*	15.9	-3.0	-0.8	33.0	nt
COc1ccc2c(c1)[nH]c1c(=O)n(/N=C/C3C(C)C=C(C)CC3C)c(=O)[nH]c12 (configuration not stated)	100.4*	69.3*	6.5	53.5	2.9	12.8	nt
CC(C)n1cc(/C=C2/NC(=O)N(c3cccc(Cl)c3)C2=O)c2ccccc21	54.1	62.2*	7.2	nt	3.4	65.3*	43.1*
CN(C)C(=O)N1CCN(C(=O)c2ccccc2Sc2ccccc2C#N)CC1	4.4	52.8*	-17.0	10.1	0.0	-6.8	nt
COC(=O)c1cc(=O)nc(NN=Cc2ccc(C)cc2)s1	nt	nt	nt	nt	0.1	nt	nt
COc1ccccc1N1CCN(C(=O)c2sc3nc(C)nc(N4CCN(c5ccccn5)CC4)c3c2C)CC1	13.8	75.8*	1.7	-3.0	1.2	71.0*	37.8*
CC(C)Oc1ccc(C(=O)OCC(=O)N2CCCc3ccccc32)cc1	-6.4	-2.6	-18.4	1.5	-0.7	nt	nt
C[C@H]1CCC[C@]2(C)C[C@H]3OC(=O)C(CN4CCCCCC4)[C@H]3C=C12 (some centres not stated)	16.0	72.9*	3.2	-63.5	-1.1	48.5*	14.1
CC(C)(C)NC(=O)C(C1CC1)n1c(=O)c(-c2ccccc2)nc2ccccc21 (configuration not stated)	nt	nt	nt	nt	1.2	nt	nt
CCOC(=O)c1c(-c2ccccc2)csc1NC(=O)c1cc(-c2ccccc2OC)on1	2.5	-2.2	-19.6	5.1	3.5	nt	nt
CC1C/C(=C/c2ccccn2)C(=O)/C(=C/c2ccccn2)C1 (configuration not stated)	5.1	98.5*	26.9	-11.9	0.8	100.2*	51.4*
COc1ccc(Sc2nnc(Cc3ccccc3)c3ccccc23)cc1	62.5	71.5*	10.3	-6.6	-0.6	47.5*	87.7*
N#Cc1c(N2CCCC(O)C2)nc(N)c2c(N)nc3c(c12)CC(=O)N3C12CC3CC(CC(C3)C1)C2 (configuration not stated)	72.4	89.7*	-2.1	12.6	-2.8	69.0*	43.5*
O=C(NCC(c1ccco1)N1CCc2ccccc21)C(=O)Nc1ccc(F)cc1F (configuration not stated)	59.9	52.3*	27.9	-2.7	-2.8	72.5*	64.5*
COc1ccc(O)c(/C=C2/SC(=S)N(Cc3ccccc3)C2=O)c1	43.2	30.6	-2.9	-13.0	1.8	nt	nt
O=C(c1ccc(S(=O)(=O)c2ccccc2Cl)c([N+](=O)[O-])c1)N1CCN(Cc2ccccc2)CC1	12.5	83.9*	-3.3	0.3	24.5	75.0*	29.6
COc1ccc(C(=O)N/N=C/c2ccccn2)cc1OC	17.3	13.5	?	-0.2	-0.5	nt	nt
O=C(c1ccc(Cl)cc1)C(Cn1cncn1)C(Sc1ccccc1)c1ccccc1 (configuration not stated)	24.5	11.3	-5.8	-15.5	-0.9	nt	nt
O=C(NC(=S)/C(=C1\CCCCCN1)[N+](=O)[O-])c1ccccc1	-0.3	85.0*	nt	0.5	0.6	79.4*	142.1*
CN(C)CCCNc1nc2sc3c(c2c(=O)n1CCc1ccccc1)CCCCC3	9.9	69.7*	0.8	-23.6	-3.4	28.9	nt
O=C(COC(=O)CCN=C1NS(=O)(=O)c2ccccc21)NNC(=O)c1ccccc1	nt	20.0	10.3	1.3	-1.6	nt	nt
O=C(CN1C(=O)/C(=C\c2cccc(Cl)c2)Oc2ccccc21)N1CCN(c2ccccn2)CC1	20.1	64.6*	6.9	0.3	nt	12.8	nt
CN(C(=O)COC(=O)c1cc([N+](=O)[O-])ccc1Cl)c1ccccc1	2.8	12.0	13.7	-3.4	-0.4	nt	nt
CCOc1ccc(CN2CCN(c3cc(C)nc4c5c(C)cc(C)nc5nn34)CC2)cc1	nt	nt	42.9	nt	nt	nt	nt
SMILES	CSC inhib	Mdm2-MdmX inh	Calb FLC	Beta cell apopt	MPTP inh	Mdm2 MdmX conf	FLuc counter
CCN(CC)C(=O)c1ccc2sc([C@@H]3O[C@H](CO)[C@H](O)[C@H](O)[C@H]3O)nc2c1	nt	nt	nt	nt	0.0	nt	nt
Cc1cc(/C=C(\C#N)C(=O)N2CCOCC2)c(C)n1C1CCCC1	0.2	63.7*	3.4	1.1	7.7	68.4*	158.5*
Cc1nc(C(F)(F)F)ccc1C(=O)N1CCC1(C)C(=O)Nc1ccc2c(c1)OCO2 (configuration not stated)	nt	nt	nt	nt	0.6	nt	nt
CN1CCN(c2nc(-c3ccc(C(C)(C)C)cc3)nc3ccccc23)CC1	38.3	50.3*	13.4	6.3	-0.2	48.0*	172.8*
C/C=C(\C)C(=O)OC1CC(C)(C)C[C@H]2C3=CC[C@@H]4[C@@]5(C)CCC(O[C@@H]6O[C@@H](C(=O)O)[C@@H](O)C(O[C@@H]7OC[C@H](O)[C@@H](O)[C@@H]7O[C@@H]7OC(CO)C(O)[C@@H](O)[C@@H]7O)C6O[C@@H]6OC(CO)C(O)C(O)C6O)[C@@](C)(CO)[C@@H]5CC[C@]4(C)[C@]3(C)CC(O)[C@@]12CO (some centres not stated)	nt	54.7*	nt	-0.6	0.3	32.3	48.4*
CCc1ccc(NC(=O)CSc2nc3ccccc3c(=O)n2CCCC(=O)N2CCCC2)cc1	39.7	51.7*	2.9	nt	8.2	48.9*	42.2*
COc1ccccc1Cc1c(-c2ccco2)nc2c(C)cc(Br)cn12	nt	nt	nt	nt	-3.5	nt	nt
COC(=O)c1cc(C)sc1NC(=O)CN1CCN(C(=O)C2CCCO2)CC1 (configuration not stated)	-0.5	5.2	?	0.6	-1.6	nt	nt
COc1cccc(C2C3=C(N=c4s/c(=C\c5cccc(O)c5)c(=O)n42)c2ccccc2CC3)c1OC (configuration not stated)	90.9*	67.7*	22.3	2.9	6.2	10.8	nt
CCCCCCOc1ccc(/C(C)=N/NC2=NCCN2)cc1[N+](=O)[O-]	?	52.1*	?	56.5	-0.8	70.8*	106.2*
Cc1ccc(CN2CCSc3ccc(C(=O)NCCCN4CCOCC4)cc32)cc1	23.5	29.8	3.8	9.7	-1.4	nt	nt
CCc1nc2ccc(C(=O)NCc3ccc4c(c3)OCO4)cn2c1N(C)Cc1ccc(OC)cc1	nt	nt	nt	nt	0.7	nt	nt
O=C(Nc1nc2ccc(S(=O)(=O)N3CCCC3)cc2s1)C1CCCCC1	57.6	65.5*	-1.7	6.9	-0.1	56.6*	69.9*
COc1cc(C(=O)Oc2ccccc2/C=N/NC(=O)c2ccc(Cl)cc2)cc(OC)c1OC	40.9	45.6	34.3	nt	6.5	nt	nt
Cc1ccc(-c2cnn3c(N4CCOCC4)cc(C)nc23)cc1	4.6	63.8*	6.2	-8.2	0.8	69.4*	+
Cc1ccccc1C(=O)N1CCN(c2ccc(NC(=S)NC(=O)c3cccs3)cc2)CC1	48.9	52.9*	23.2	8.9	4.0	39.6	75.1*
N#C/C(=C\c1ccc(-c2ccccc2C(=O)O)o1)c1nc2ccccc2[nH]1	1.0	-22.1	3.2	-1.9	0.7	nt	nt
